Compound activity deposited in PubChem BioAssay by Sanford-Burnham Center for Chemical Genomics.
Only some compounds are listed: those with a hit (about 4% of all), similar ones and a draw of the others.
TROY NFkB inh – blocks TROY-dependent signaling in reporter cells | Q293 LMP1-TROYcd NF-kB luciferase reporter, 4 h | AID 1347056 | 360,000 tested, 0.98% active | inhibition, % at 10 µM;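 active = compounds whose plate-normalised and pattern-corrected inhibition of the luciferase reporter signal at the single screening dose is 50% or more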
TWEAK Fn14 block – TWEAK-Fn14 signaling inhibition. inhibition, % at 10 µM. 360,000 tested, 2% active. TWEAK-stimulated Fn14 reporter cells, luciferase luminescence, 8 h; in the data active = inhibition above about 50%
HIF-2a inh – inhibitors of HIF-2a | 786-0 RCC cells HIF-2a reporter, luciferase luminescence, overnight | inhibition, % at 18.8 µM | 360,000 tested, 0.72% active | AID 624352;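 active = inhibition of the luminescence signal of 40% or more relative to plate controls, in a single-dose primary screen at 18.75 µM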
KKLEB tox – reduces viability of KKLEB cystic fibrosis airway cells. KKLEB CF airway cells viability, ATPlite luminescence, overnight; hits give low values; cells stimulated with P. aeruginosa culture filtrate. activity change (cytotoxicity), % at 5 µM. 360,000 tested, 0.36% active;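 active = corrected activity change at or below -50% at 5 µM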
Peg3 prom inh – inhibitors of Peg3 promoter. HeLa PEG-Prom luciferase reporter, luminescence, overnight. inhibition, % at 20 µM. 360,000 tested, 1.7% active;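 active = inhibition of at least 50% at 20 µM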
CF NFkB inh – inhibitors of cystic fibrosis induced NF-kB | KKLEB NF-kB-GFP reporter, PAF-induced, GFP fluorescence overnight | inhibition, % at 5 µM | 360,000 tested, 0.86% active;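 active = at least 50% inhibition at 5 µM, scaled per plate between neutral and stimulator controls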;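 note: PAF is a Pseudomonas aeruginosa culture filtrate used as stimulus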
A number is an active result; i = inactive; nt = no result given.

SMILES	TROY NFkB inh	TWEAK Fn14 block	HIF-2a inh	KKLEB tox	Peg3 prom inh	CF NFkB inh
CC(C)n1cnc2c(Nc3cccc(Cl)c3)nc(NCCCO)nc21	i	i	i	i	i	i
CCOc1ccc(S(=O)(=O)N(C(=O)c2ccco2)c2cc3sc(=O)oc3c3ccccc23)cc1	i	i	i	i	i	52
CC(=O)OC1CC2(C)C(C(C)=O)CCC2C2CCC3=CC(=O)CCC3(C)C12 (stereo not given)	i	i	i	i	i	i
CCCCCC(=O)Nc1ccc(-c2csc(C)n2)cc1	i	i	i	i	i	i
Cc1ccc(O)c(Cc2cc(C)cc(Cc3cc(C)ccc3O)c2O)c1	i	i	i	i	56	i
COc1cccc(CC(=O)n2nc(N)c3cc4ccc(OC)cc4nc32)c1	i	i	i	i	i	i
Cc1ccc(C(=O)NCCN2C3=NC[C@H](Cc4ccc(O)cc4)N3C[C@H]2Cc2ccc(O)cc2)cc1Br	i	i	i	i	i	i
C=CCOC(=O)C1=C(C)N=c2s/c(=C3\C(=O)N(CC(=O)O)c4ccccc43)c(=O)n2C1c1ccc(OC)cc1 (stereo not given)	i	59	i	i	i	i
O=C1/C(=C\c2ccccn2)SC(=S)N1c1ccc(S(=O)(=O)Nc2nccs2)cc1	i	i	i	i	i	i
CC[C@]12c3[nH]c4ccc(Cl)cc4c3CCN1C(=O)[C@@H](CC(=O)NC/C=C(\C)CCC=C(C)C)C[C@@H]2C(=O)N1CCN(C(=O)C2CC2)CC1	i	i	i	i	60	i
O=C(c1ccccc1)C(Nc1cccc([N+](=O)[O-])c1)c1ccccc1 (stereo not given)	i	i	i	i	i	i
CC(C)(C)c1ccc(O)c(N=Cc2cc(Br)ccc2O)c1	85	88	52	i	i	i
O=C(CSc1n[nH]c(-c2ccccn2)n1)Nc1ccc(Cl)cc1	i	i	i	i	53	i
CCc1ccc(-c2csc(NC(=O)C3=NN(c4ccccc4)C(=O)CC3)n2)cc1	51	74	i	i	i	i
COC(=O)C1=CN(c2ccc(N3CCOCC3)cc2)C(N)=C(C#N)C1c1cccc(F)c1 (stereo not given)	nt	nt	i	nt	nt	nt
O=C(c1ccc2c(c1)OCCO2)C1CCN(S(=O)(=O)c2ccc(F)cc2)CC1	i	i	i	i	55	i
FC(F)(F)c1cccc(NC(=S)NCc2ccc(Cl)cc2)c1	59.6	56.6	i	i	i	i
CCOC(=O)c1ccc(N=c2sc(C(=O)OC)cc(=O)n2CCCN2CCOCC2)cc1	i	i	i	i	i	i
c1ccc(-c2cc3n(c2)CCc2ccccc2-3)cc1	i	83	i	i	i	57
CCCCCCCCN1C(=O)[C@H](CC(=O)NCCCOCCCC)C[C@@]2(C(=O)OCC)CCCC=C12	i	i	i	nt	nt	nt
CCOC(=O)c1c(C)oc2c1c(C=NCc1ccccn1)c(O)c1ccccc12	i	i	i	i	i	i
CN1CCN(Cc2nc3ccccc3c(=O)n2Cc2nc(-c3cccc([N+](=O)[O-])c3)cs2)CC1	i	i	i	i	50	i
Cc1ccc(OCC(O)Cn2c(=N)n(Cc3ccccc3)c3ccccc32)cc1 (stereo not given)	i	i	i	i	108	i
COC(=O)c1cc(S(=O)(=O)N2CCN(c3ccccc3F)CC2)c[nH]1	i	i	i	i	i	i
CSCC[C@H](NC(=O)OC(C)(C)C)C(=O)N1CCC(C(=O)N[C@@H](C)C(=O)NC(C)c2ccccc2)CC1 (stereo not given in full)	i	i	i	i	i	i
SMILES	TROY NFkB inh	TWEAK Fn14 block	HIF-2a inh	KKLEB tox	Peg3 prom inh	CF NFkB inh
Cc1cc(/C=C2/C(=N)N3C(c4ccccc4)=CSC3=NC2=O)c(C)n1-c1ccccc1	i	i	i	i	i	i
CC1CCCCC1NC(=O)COC(=O)c1ccc2c(c1)NC(=O)CS2 (stereo not given)	i	i	i	i	i	i
Oc1ccc(C[C@H]2CNC(=S)N2CC2CCCN2C[C@H](Cc2ccccc2)N2C[C@H](Cc3ccc(O)cc3)N(CC3CCCCC3)C2=S)cc1 (stereo not given in full)	i	i	i	i	97	i
Cc1cccc(OCC(=O)Nc2c3c(nn2C(C)(C)C)CS(=O)(=O)C3)c1	i	i	i	i	i	i
CCN(CC)S(=O)(=O)c1ccccc1/C=N\O	i	62	i	i	i	i
O=C(C#Cc1ccccc1)Nc1cccc(F)c1	i	70	i	-57	i	58
CC1CCCC(NCC(O)COC(c2ccc(F)cc2)c2ccc(F)cc2)C1C (stereo not given)	i	i	i	i	104	i
CCn1cc(C(=O)NCc2cccc(F)c2)c(=O)c2cc(F)c(N3CCN(C(=O)c4ccco4)CC3)cc21	i	52	i	i	55	i
CC(C)(C)OC(=O)NCCc1nnc(S(=O)(=O)Cc2ccc(Cl)cc2Cl)o1	i	i	i	i	i	60
O=C(COc1ccccc1C(=O)Nc1ccccc1)c1ccc(Br)cc1	i	i	i	i	i	i
CCn1c(CNC(=O)c2cccnc2)cc2ccccc21	i	i	i	i	74	i
Brc1ccc2nc(N3CCN(c4ccccc4)CC3)sc2c1	i	i	i	i	i	i
Cc1cc(=O)n2nc(N3CCC(C(=O)NCc4ccccc4Cl)CC3)sc2n1	i	i	i	i	i	i
COCCCNS(=O)(=O)c1ccc2[nH]c3c(c2c1)CCCCC3	i	84.0	i	i	i	i
COc1ccc(C)cc1NS(=O)(=O)c1ccc2c(c1)N(C)CCO2	i	i	i	i	i	i
Cc1ccc(C)c(S(=O)(=O)Nc2ccc(O)c3ccccc23)c1	i	85	i	-53	i	86
O=C(Cc1cccc(NC(=O)C2CCN(C(=O)C3CCC3)CC2)c1)Nc1cccc(C(=O)N2CCOCC2)c1	i	i	i	i	i	i
Nc1ccccc1NC(=O)c1ccccc1	i	i	i	i	i	i
CCc1ccc(OCC(O)CN2CCC(CN3C(=O)c4cccc5cccc(c45)C3=O)CC2)cc1 (stereo not given)	i	i	i	i	108.6	i
Cc1ccsc1C1C(C#N)=C(N)Oc2n[nH]c(C)c21 (stereo not given)	i	61	i	i	i	i
O=C(CNS(=O)(=O)Cc1ccccc1)NNc1ccccc1	56	i	i	i	i	i
C[n+]1c2n(c3ccccc31)N=C(c1ccc(-c3ccccc3)cc1)CS2	i	54	i	i	i	i
CN(C)S(=O)(=O)c1ccc(Cl)c(C(=O)OCC(=O)c2ccco2)c1	i	i	i	i	i	i
COc1ccc2[nH]c3c(c2c1)CCN1C(=O)C(CC(=O)NC/C=C(\C)CCC=C(C)C)C[C@H](C(=O)N(C(C)C)C(C)C)[C@@]31C (stereo not given in full)	i	i	i	i	i	i
O=C(NCc1cccnc1)C1CC(c2ccccc2Cl)=NO1 (stereo not given)	i	i	i	i	i	i
SMILES	TROY NFkB inh	TWEAK Fn14 block	HIF-2a inh	KKLEB tox	Peg3 prom inh	CF NFkB inh
CC(=O)C1CCC2C3CCC4=CC(=O)CCC4(C)C3(F)C(O)CC12C (stereo not given)	i	i	i	i	i	60.9
FC(F)(F)c1nc(-c2ccncc2)ncc1-c1nnnn1-c1ccccc1	i	i	i	i	i	i
Cc1ccc2c(c1)C(=O)C(=O)N2CCOc1ccccc1	i	i	i	i	i	i
c1ccc(OCCSc2nnc3sc4ccccc4n23)cc1	67.1	91.2	i	i	i	i
c1ccc(COc2ncnc3c2ncn3CCCN2CCN(Cc3cccc4ccccc34)CC2)cc1	i	i	i	i	101	i
Cc1ccc(N=C2NC(=O)/C(=C/c3cccs3)S2)cc1C	i	i	i	i	i	52
O=C(Oc1c(Cl)cc(Cl)c2cccnc12)c1cccs1	i	109	i	i	i	i
N#Cc1cccc(C2CC(OCCF)=CC(=O)O2)c1 (stereo not given)	nt	nt	i	nt	nt	nt
CCOc1ccccc1NC(=O)NCc1ccccn1	i	i	i	i	i	i
C/C=C(/C(=C/C)c1ccc(O)cc1)c1ccc(O)cc1	i	i	i	i	i	i
